GI50 data for 11 substances are collected here from ChEMBL document CHEMBL1201862, “PubChem BioAssay data set” (2004).

Out of some 58,000 sequences screened, about 4,000 (6.9%) were called active. Cut-off read from the data, not from the text of the source: active = GI50 up to about 1.1 µM and inactive = higher. Not all results are given here. Entries with a potency or affinity are not part of this list.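 Step 1: Grow cells in 96-well plates. Step 2: Expose to compound for 48 hours at 5 concentrations. Step 3: Interpolate endpoints linearly; if unreached, use highest concentration. The concentration for 50% growth inhibition is given as GI50.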

The subject of this experiment is KM12. Description: NCI tumour cell line growth inhibition, 48 h.
The substance “[Bis(aminomethyl)pentamethylenesilane]dichloropaltinum(II), CHEMBL2146202” had a GI50 of 5.56 µM.
“[Bis(aminomethyl)tetramethylenesilane]dichloropaltinum(II), CHEMBL2146205” registered a GI50 of 78 µM.
Turning to “mu-(1,7-nanodiamine-N,N')bis-(cis-aminedichloroplatimum (II)), CHEMBL2146215”, the GI50 came to 97.1 µM.
For “[Bis(aminomethyl)pentamethylenesilane]tetrachloropaltinum(IV), CHEMBL2146204” the value was 4.12 µM; for “[Bis(aminomethyl)ethylmethylsilane]tetrachloroplatinum(IV), CHEMBL2146192”, 3.89 µM.
The same measure for “[Bis(aminomethyl)diethylsilane]tetrachloroplatinum(IV), CHEMBL2146203”: 8.85 µM.
Substance “[Bis(aminomethyl)dimethylsilane]dichloroplatinum (II), CHEMBL2146201” returned a GI50 of more than 100 µM.
CISPLATIN, CHEMBL11359 registered a GI50 of 10 µM.
In turn, “[Bis(aminomethyl)dimethylsilane]tetrachloroplatinum(IV), CHEMBL2146190” displayed a GI50 of 18.1 µM.
For “[Bis(aminomethyl)tetramethylenesilane]tetrachloropaltinum(IV), CHEMBL2146189” the value was 14.8 µM.
The same measure for “cis-Bis[[(trimethylsilyl)methyl]amino]tetrachloroplatinum(IV), CHEMBL2146191”: 9.66 µM.
